# VP16 counter – Gal4-VP16 reporter inhibition counter-screen; AID 2546; 310,000 compounds, 3.5% hits; Potency, µM (top dose mostly 53.6 µM), usual class: inhibitors; Drosophila S2 Gal4-VP16 UAS-luciferase, luminescence, 20 h;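 also: Gal4-VP16 expression switched on by copper sulfate through the metallothionein promoter; nearly all actives have a fitted effect of over 50% in size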
# TDP1 cell CPT – growth inhibition of DT40 Tdp1-/-;hTDP1 cells with camptothecin (screen for TDP1 inhibitors) | chicken DT40 Tdp1-/-;hTDP1 cells + 20 nM CPT, ATP luminescence, 48 h | Potency, µM (titrated, usually from 46.2 µM), most hits filed as inhibitors | 420,000 compounds, 12% hits | AID 686979; also: nearly all actives have a fitted effect of over 55% in size
#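 Chicken DT40 Tdp1-/- cells stably complemented with human TDP1 were seeded at 400 cells/well in medium containing 20 nM camptothecin, exposed to pin-transferred compounds, and grown at 37 °C for at least 48 hr. Viability was read as ATP luminescence.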
# DT40 TDP1 no CPT – qHTS for Inhibitors of human tyrosyl-DNA phosphodiesterase 1 (TDP1): qHTS in cells in absence of CPT; DT40 Tdp1-/- hTDP1 cells, no CPT, ATP luminescence, 48 h; Potency, µM (series often up to 46.2 µM), most hits filed as inhibitors; 420,000 compounds, 15% hits; AID 686978, 2013; also: nearly all actives have a fitted effect of over 55% in size
#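 Growth of hTDP1-complemented DT40 Tdp1-knockout cells is measured by ATP luminescence after at least 48 hr compound exposure at 37 °C, with DMSO substituting for the 20 nM CPT used in the parallel screen.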
# RORg inh – ROR gamma (mouse) transcription inhibition | P51450 | Drosophila S2 Gal4-RORgamma UAS-luciferase reporter, 20 h | Potency, µM (doses to about 53.6 µM), usual class: inhibitors | 310,000 compounds, 5.4% hits | AID 2551; also: nearly all actives have a fitted effect of over 60% in size
# Target sequence (P51450 whole entry, looked up, the tested form may be a part): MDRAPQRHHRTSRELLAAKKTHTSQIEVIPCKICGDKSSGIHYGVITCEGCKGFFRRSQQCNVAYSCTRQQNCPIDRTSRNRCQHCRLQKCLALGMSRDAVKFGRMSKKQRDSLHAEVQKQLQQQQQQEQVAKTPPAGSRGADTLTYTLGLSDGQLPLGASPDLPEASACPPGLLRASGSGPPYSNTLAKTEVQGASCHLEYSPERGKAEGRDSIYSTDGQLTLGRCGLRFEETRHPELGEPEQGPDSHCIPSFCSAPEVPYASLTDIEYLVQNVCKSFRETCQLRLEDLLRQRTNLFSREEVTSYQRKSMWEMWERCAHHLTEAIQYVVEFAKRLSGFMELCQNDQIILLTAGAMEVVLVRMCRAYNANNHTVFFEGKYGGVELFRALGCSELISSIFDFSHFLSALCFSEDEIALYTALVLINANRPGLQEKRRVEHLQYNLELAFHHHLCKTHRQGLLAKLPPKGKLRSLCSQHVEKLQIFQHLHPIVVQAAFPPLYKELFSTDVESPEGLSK
#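 Stably transfected Drosophila Schneider cells are the test system, with ROR gamma fused to Gal4 and luciferase under UAS control; luminescence is read after 20 hr of 700 uM copper sulfate induction at ambient temperature.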
# ELG1 DNA repair – blocks ELG1-dependent DNA repair in HEK293T cells; HEK293T ELG1-luciferase reporter, luminescence, 16 h; DNA damage induced by 5-fluorouridine; Potency, µM (series often up to 46.1 µM), usual class: inhibitors; 330,000 compounds, 2.3% hits; also: nearly all actives have a fitted effect of over 55% in size
#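 HEK293T cells expressing luciferase-tagged ELG1 (2,000/well) received 5-Fluorouridine plus compound or DMSO for 16 hr at 37 °C. Luciferase was read by ONE-Glo luminescence after 30 min at room temperature.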
# IL-1B inflam inh – blocks inflammasome-driven IL-1 beta release. THP-1 LPS/ATP IL-1B secretion, AlphaLISA, 16 h; hits give low values. activity change, % at 57.5 µM. 360,000 compounds, 4.7% hits. AID 743279; in the data active = activity change below about -50%; inconclusive = mostly about -30% to -49%
#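 THP-1 cells pretreated 1 hr with compounds (up to 57.5 uM final), then stimulated with LPS (250 ng/mL final) plus ATP (1.25 mM final); secreted IL-1B measured by AlphaLISA after 16 hr, decreased signal indicating inhibition.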
# Numbers stand for hits; – = inactive; ? = inconclusive; · = no result given; ! = not active in a repeat; [ ] = dose if it differs, or a comment. Sampled rows, rich in hits. Any-hit rate of the full collection: about 21%. Unless noted, calls follow the shape of the dose curve; as a rule, active = well fitted curve in the direction sought with a large enough effect; inconclusive = small, poorly fitted or top-dose-only effect, or another doubt; inactive = no such curve, though single readings can be large; an effect the other way counts as inactive or inconclusive.
SMILES,VP16 counter,TDP1 cell CPT,DT40 TDP1 no CPT,RORg inh,ELG1 DNA repair,IL-1B inflam inh
COC(=O)c1c(NC(=O)CCc2ccc(C)o2)sc(C)c1C,12.6µM,?,?,?,–,–
Cc1cccc(NC(=O)CSc2nnc(CSc3nc(C)cc(C)n3)o2)c1,–,–,–,–,–,–
CCCS(=O)(=O)N1CCCC(c2nc(-c3ccc(OC)cc3)no2)C1 (stereo unspecified),?,–,–,–,?,?
CCCCCCCCCC[n+]1ccc(/C=C/c2c[nH]c3ccccc23)cc1,·,0.316µM,0.112µM,·,·,·
COc1ccc(NC(=O)C[C@H]2C(=O)N(c3ccc(Br)cc3)C[C@@H]2C)cc1,·,?,?,·,·,–
CC(=O)c1cccc(S(=O)(=O)NC2CCSc3ccccc32)c1 (stereo unspecified),–,?,11.6µM,–,–,–
C=CCCC(=O)Nc1nc(C)c(-c2csc(Nc3ccc(Cl)cc3Cl)n2)s1,–,?,14.6µM,–,–,–
O=C1OCC2=C1C(c1ccc3c(c1)OCO3)Sc1ccccc1N2 (stereo unspecified),14.1µM,13µM,20.6µM,–,–,–
COc1ccc(NC(=S)N2CCC(C(=O)c3ccc(F)cc3)CC2)cc1,·,?,–,·,·,–
O=C(CN1C(=O)/C(=C/c2cccc(Cl)c2)SC1=S)NC1C=CS(=O)(=O)C1 (stereo unspecified),?,?,16µM,13µM,–,-63
Cc1cc(C)n2nc(SC(C)C(=O)N(C)C3CCCCC3)nc2n1 (stereo unspecified),·,–,–,·,–,–
O=c1[nH]c2ccccc2c2nc(-c3cccc(S(=O)(=O)N4CCCC4)c3)nn12,–,?,16µM,–,–,–
CC1(C)CC(Cc2ccc(C(=O)c3ccccc3)cc2)N(C(=O)OC(C)(C)C)N1 (stereo unspecified),·,6.5µM,4.1µM,·,·,–
CC(=O)c1c(C)oc2ccc(NS(=O)(=O)c3ccc(F)cc3C)cc12,13µM,23µM,18µM,?,6.5µM,–
O=C(C[n+]1c(Cl)ccc2ccccc21)c1ccc2ccccc2c1,·,–,–,·,·,·
COc1cccc(-n2c(SCC(=O)Nc3c(C)cc(C)cc3C)nc3c([nH]c4ccccc43)c2=O)c1,·,11.6µM,13µM,·,·,·
Cc1cc(C(=O)N2CCCC(C(=O)c3cc(F)ccc3F)C2)c(C)o1 (stereo unspecified),–,?,18.4µM,–,–,–
CCN(CC)S(=O)(=O)c1ccc2nc(NC(=O)c3ccccc3OC)sc2c1,·,?,5.17µM,·,·,·
COc1ccc(CNC(=O)c2sc(=O)n(Cc3ccc(-c4ccccc4)cc3)c2C)cc1OC,·,11.6µM,11.6µM,·,·,–
CCc1ccccc1NC(=O)N1CCCc2ccccc21,–,–,–,–,–,–
CC1(C)Cc2ccccc2-c2nc(NCCO)n(-c3ccccc3)c(=O)c21,–,18.4µM,18.4µM,–,–,–
O=S(=O)(NC1CC2CCC1C2)c1ccc(Br)s1 (stereo unspecified),–,?,23µM,–,–,–
CC(=O)N1CCN(S(=O)(=O)c2cccc(C(=O)OCN3C(=O)c4ccccc4C3=O)c2)CC1,–,–,–,–,–,–
Cc1ccc2[nH]c(=O)c(CNC(C)(C)C)cc2c1,–,–,–,–,–,–
O=C(O)c1ccccc1NC(=S)NC(=O)c1sc2ccccc2c1Cl,–,?,16µM,–,?,–
SMILES,VP16 counter,TDP1 cell CPT,DT40 TDP1 no CPT,RORg inh,ELG1 DNA repair,IL-1B inflam inh
Cc1nc(C)c(C(=O)N2CCCC(C(=O)c3ccc4ccccc4c3)C2)s1 (stereo unspecified),–,?,33µM,?,–,–
Cc1ccccc1OCC(=O)Nc1ccc2nc(SCC(=O)N3CCc4ccccc43)sc2c1,·,–,–,·,·,·
O=C(NCCN1CCOCC1)c1ccncc1,–,–,–,–,–,–
CN(C)C(CNC(=O)c1ccc(C2SCCS2)cc1)c1ccccc1 (stereo unspecified),–,?,–,–,?,–
CCCCCNc1nc2c(-c3ccccc3)nnn2c2ccccc12,·,–,–,·,·,·
Cn1c(=O)c2c(SCC(=O)N3CCOCC3)nc(CC(C)(C)C)nc2n(C)c1=O,–,·,·,–,–,·
CCOC(=O)c1c(NC(NC(C)=O)C(Cl)(Cl)Cl)sc2c1CCCC2 (stereo unspecified),–,16µM,?,?,?,–
Cc1ccc(N=C2NC(=O)/C(=C/c3cn(C)c4ccccc34)S2)cc1C,?,18µM,18µM,13µM,?,–
OC1(c2ccc(OC(F)F)cc2)CSC(=Nc2cccnc2)N1Cc1ccco1 (stereo unspecified),?,–,–,?,18.3µM,-77.3
COc1ccccc1-c1noc(-c2ccc(NC3CCCC3)c([N+](=O)[O-])c2)n1,·,18.4µM,23.1µM,·,·,·
CCN(CC)CCN(Cc1cc2cc3c(cc2[nH]c1=O)OCCO3)C(=S)NCC(C)C,–,?,?,–,?,-62
COc1ccc(CC(=O)OCCc2cc3cc(OC)c(OC)cc3c(=O)o2)cc1,·,–,–,·,–,–
CS(=O)(=O)Nc1cccc(NC(=O)c2cccc3c(-c4ccc(F)c(F)c4)coc23)c1,·,15µM,?,·,·,?
O=C1C=CC(=NN=C(c2ccccc2)c2ccccc2)C=C1,·,?,–,·,·,–
CCN1CCN(c2ccc(NC(=O)c3cccc(N4CCCC4=O)c3)cc2)CC1,–,–,–,–,?,–
N#Cc1ccc(-c2nc3ccc(Br)cn3c2Cc2ccccc2C(F)(F)F)cc1,·,?,?,·,·,–
Cc1[nH]n(C(N)=S)c(=O)c1C(c1ccccc1)C(C#N)C#N (stereo unspecified),10µM,1.5µM,1.5µM,10µM,?,–
COc1cccc(NC(=O)CSc2nc3c(sc4ccccc43)c(=O)n2CCN(C)C)c1,–[10 µM],15µM,?,–,–,-108
Cc1sc2ncnc(N3CCC(C(=O)N(CC(C)C)c4nc5ccccc5s4)CC3)c2c1C,·,21µM,15µM,·,–,–
CN(C)Cc1csc(NC(=O)Nc2cccc(Cl)c2)n1,·,25.9µM,18.4µM,·,·,?
O=C(CCn1c(=O)[nH]c2ccccc2c1=O)N1CCN(c2cccc(C(F)(F)F)c2)CC1,–,16.4µM,18.4µM,?,?,?
CC(C)CN(CCNC(=O)c1cc(-c2ccc(Cl)s2)nc2ccccc12)CC(C)C,·,–,–,·,·,·

# Source: PubChem
